Assay [1] has as its target Albumin (Bos taurus) (UniProt P02769). The assay is described as follows: compounds binding labelled BSA control protein – biochemical, small-molecule microarray, Alexa647 label, 635/667 nm fluorescence, artefact control for SMM control protein annotation, profiling panel (AID 1118).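 Note: score merges 667 nm emission intensity and signal-to-noise per printed compound spot.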 Particulars: BSA-A647 binding, fluorescence 635 nm, higher = more signal.
A short description of assay [2]: probe aXIP binding to arrayed compounds – biochemical, NeuroSMM set, 635/667 nm fluorescence, primary screen (AID 1119).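 Note: probe is the protein aXip251-270 applied at 1 µg/mL to compound-printed slides; binding of probe to printed compounds measured as 667 nm fluorescence plus signal to noise.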 The following applies: small-molecule microarray, higher = more signal, called active from +8 up or from −8 down.
Assay [3] is described as follows: probe aNOTCH3 binding on compound microarray – biochemical, small-molecule microarray, 635/667 nm fluorescence, primary screen (AID 1120).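 Note: probe is a biotin-tagged antibody raised against NOTCH3 rather than NOTCH3 protein; score merges spot fluorescence near 667 nm with spot signal to noise.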 Particulars: higher = more signal.
Assay [4] can be described thus: probe aNOTCH2 binding on compound microarray – biochemical, small-molecule microarray, 635/667 nm fluorescence, primary screen (AID 1121).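 Note: score merges feature fluorescence read at 667 nm with its signal to noise.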 The following applies: higher = more signal.
In assay [5] the target is Carbonic anhydrase 2 (Homo sapiens) (UniProt P00918). In words: compounds binding carbonic anhydrase 2 – biochemical, small-molecule microarray, Alexa647-labelled CAII, profiling panel (AID 1122). The following applies: CAII-A647 binding fluorescence, higher = more signal.
Assay [6] can be described thus: COS7 lysate on small-molecule microarray, probe aHis, 635 nm (AID 1123).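 Note: z-score combines 667nm fluorescence intensity with signal-to-noise per printed compound spot.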 The following applies: COS7 cell lysate, fluorescence, higher = more signal.
Assay [7] is described as follows: probe aLAP1 signal on lysate-treated microarray – cell lysate, small-molecule microarray, COS7 lysate, primary screen (AID 1124).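 Note: lysate comes from COS7 cells expressing LAP1 and is applied at 0.3 µg/mL; score merges spot fluorescence near 667 nm with signal-to-noise over triplicate slides.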 The following applies: probe aLAP1, fluorescence, higher = more signal.
Assay [8] relates to Sam68 (KHDRBS1). In words: compounds binding KHDRBS1 protein – biochemical, small-molecule microarray, 635 nm fluorescence, primary screen (AID 1125).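 Note: score merges 667 nm channel intensity with signal to noise over triplicate slides.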 Particulars: higher = more signal.
In assay [9] the test system is Chordin-like protein 2 (CHRDL2). The assay is described as follows: compounds binding chordin-like 2 – biochemical, small-molecule microarray, 635 nm fluorescence, primary screen (AID 1126).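 Note: printed compound slides probed with Chrdl2 protein at 4 µg/mL for 1 h at 4 C; score merges 667 nm emission intensity with signal to noise over three replicate slides.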 The following applies: fluorescence 635 nm, higher = more signal.
For assay [10], the target named is Concanavalin-A (Canavalia ensiformis) (UniProt P02866). In words: compounds binding concanavalin A lectin – biochemical, small-molecule microarray, Alexa647 label, 635 nm, artefact control for SMM control protein annotation, primary screen (AID 1127).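 Note: z combines 667 nm emission intensity with signal-to-noise across three replicate slides.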 Particulars: ConA-A647 binding fluorescence, higher = more signal.
Concanavalin-A (Canavalia ensiformis), sequence (P02866 whole entry, looked up): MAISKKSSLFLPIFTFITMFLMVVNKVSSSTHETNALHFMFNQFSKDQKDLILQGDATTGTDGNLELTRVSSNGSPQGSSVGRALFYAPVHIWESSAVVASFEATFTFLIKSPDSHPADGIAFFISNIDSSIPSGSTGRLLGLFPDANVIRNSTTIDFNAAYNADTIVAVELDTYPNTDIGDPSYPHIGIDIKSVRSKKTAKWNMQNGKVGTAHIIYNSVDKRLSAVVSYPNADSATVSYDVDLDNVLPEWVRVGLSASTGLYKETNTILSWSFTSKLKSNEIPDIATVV
Assay [11] in a line: compounds binding Alexa647 anti-His antibody – biochemical, small-molecule microarray, 635 nm fluorescence, artefact control for SMM control protein annotation, primary screen (AID 1128).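 Note: score merges feature fluorescence with signal-to-noise for each printed compound spot.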 The following applies: higher = more signal.
The subject of assay [12] is Human papillomavirus type 1a E7 protein (residues 1-88). The assay is described as follows: HPV1a E7 small-molecule binders, primary screen, biochemical, small-molecule microarray, residues 1-88, 635 nm (AID 1129). The following applies: small-molecule microarray binding, fluorescence 635 nm; higher = more signal.
The target of assay [13] is Focal adhesion kinase 1 (Homo sapiens) (UniProt Q05397). In words: PTK2 protein binding on printed compound slides – biochemical, small-molecule microarray, 635/667 nm fluorescence, BSA, DTT, primary screen (AID 1130).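 Note: composite of spot emission at 667 nm and signal to noise over triplicate slides.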 Particulars: 635 nm fluorescence, higher = more signal.
Focal adhesion kinase 1 (Homo sapiens), sequence (Q05397 whole entry, looked up): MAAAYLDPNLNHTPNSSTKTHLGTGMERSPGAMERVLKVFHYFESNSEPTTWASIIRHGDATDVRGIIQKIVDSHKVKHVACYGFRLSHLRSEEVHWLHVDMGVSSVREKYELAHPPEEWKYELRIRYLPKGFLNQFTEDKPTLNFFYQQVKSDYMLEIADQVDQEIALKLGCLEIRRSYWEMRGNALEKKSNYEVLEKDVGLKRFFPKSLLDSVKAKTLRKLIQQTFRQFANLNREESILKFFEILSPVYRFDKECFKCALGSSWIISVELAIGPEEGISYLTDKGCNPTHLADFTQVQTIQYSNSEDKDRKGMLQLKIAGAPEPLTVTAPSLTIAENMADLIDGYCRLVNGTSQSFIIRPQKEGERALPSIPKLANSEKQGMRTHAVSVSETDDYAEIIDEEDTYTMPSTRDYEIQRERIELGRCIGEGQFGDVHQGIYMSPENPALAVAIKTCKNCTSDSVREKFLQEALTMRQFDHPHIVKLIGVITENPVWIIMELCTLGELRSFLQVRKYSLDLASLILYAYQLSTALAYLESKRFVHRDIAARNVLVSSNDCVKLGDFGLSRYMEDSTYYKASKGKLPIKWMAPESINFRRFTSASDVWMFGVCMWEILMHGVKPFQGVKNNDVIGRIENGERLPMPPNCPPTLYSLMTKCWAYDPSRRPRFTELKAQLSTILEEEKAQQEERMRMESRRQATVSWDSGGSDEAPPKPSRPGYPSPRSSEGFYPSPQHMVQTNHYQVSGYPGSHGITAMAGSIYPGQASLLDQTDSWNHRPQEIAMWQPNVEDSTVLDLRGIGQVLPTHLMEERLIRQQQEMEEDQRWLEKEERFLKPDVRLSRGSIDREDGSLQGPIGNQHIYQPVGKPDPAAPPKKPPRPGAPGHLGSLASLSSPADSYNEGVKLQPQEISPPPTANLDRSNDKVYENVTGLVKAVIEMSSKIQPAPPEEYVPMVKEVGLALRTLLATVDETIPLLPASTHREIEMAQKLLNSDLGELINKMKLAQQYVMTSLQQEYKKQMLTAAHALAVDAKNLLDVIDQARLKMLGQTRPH
The test system of assay [14] is Fibrinogen (Alexa647-labelled). The assay is described as follows: Alexa647-fibrinogen binding to printed small molecules – biochemical, small-molecule microarray, 635/667 nm fluorescence, artefact control for SMM control-protein annotation, profiling panel (AID 1131).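 Note: z-score merges 667 nm fluorescence with per-spot signal-to-noise over triplicate slides.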 Particulars: fibrinogen-A647 binding fluorescence, higher = more signal.
Assay [15] concerns the target Follistatin (Homo sapiens) (UniProt P19883). The assay is described as follows: FST protein binding to printed compounds – biochemical, small-molecule microarray, 635/667 nm fluorescence, primary screen (AID 1132). The following applies: 635 nm fluorescence, higher = more signal.
For assay [16], the target named is Fibroblast growth factor 2 (Homo sapiens) (UniProt P09038). The assay is described as follows: basic fibroblast growth factor binding to printed compounds – biochemical, small-molecule microarray, 635/667 nm fluorescence, primary screen (AID 1133). Particulars: FGF2, fluorescence 635/667, higher = more signal.
Fibroblast growth factor 2 (Homo sapiens), sequence (P09038 whole entry, looked up): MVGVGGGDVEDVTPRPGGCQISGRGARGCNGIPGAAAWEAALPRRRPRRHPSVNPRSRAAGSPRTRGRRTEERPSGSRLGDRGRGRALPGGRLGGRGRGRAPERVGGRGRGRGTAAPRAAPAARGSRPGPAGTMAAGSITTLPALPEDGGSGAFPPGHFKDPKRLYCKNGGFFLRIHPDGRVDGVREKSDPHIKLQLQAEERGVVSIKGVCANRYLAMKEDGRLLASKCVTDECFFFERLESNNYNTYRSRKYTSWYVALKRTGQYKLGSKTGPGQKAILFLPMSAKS
Assay [17] is described as follows: JC-1 mitochondrial potential readout, lung cancer cells – cell-based, A549, JC-1 fluorescence, basal, 24 h, 100 nL, profiling panel (AID 1138).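 Note: A549 lung adenocarcinoma cells under basal conditions with no added stimulus; test concentration not given here.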 The following applies: higher = more signal.
The subject of assay [18] is Lefty1. In words: Lefty1 protein binding to printed compounds – biochemical, small-molecule microarray, 635/667 nm fluorescence, primary screen (AID 1139). Particulars: fluorescence 635/667, higher = more signal.
Assay [19] relates to wheat germ agglutinin (Triticum aestivum), Alexa647-labelled. The assay is described as follows: Alexa647-WGA lectin binding to printed small molecules – biochemical, small-molecule microarray, 635/667 nm fluorescence, artefact control for SMM control-protein annotation, profiling panel (AID 1140).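 Note: score merges 667 nm feature emission with signal to noise over triplicate slides.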 Particulars: WGA-A647 binding, 635 nm fluorescence, higher = more signal.
For assay [20], the target named is Luciferin 4-monooxygenase (Photinus pyralis) (UniProt P08659). The assay is described as follows: inhibition of purified Photinus pyralis luciferase – biochemical, luminescence, purified enzyme, 2006 set, primary screen (AID 1141).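 Note: cell-free assay with purified firefly luciferase at 100 ng per well in PBS; test concentration not given here.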 The following applies: purified firefly luciferase, SteadyGlo luminescence, 30 min; higher = more signal, called active from +8 up or from −8 down.
Luciferin 4-monooxygenase (Photinus pyralis), sequence (P08659 whole entry, looked up): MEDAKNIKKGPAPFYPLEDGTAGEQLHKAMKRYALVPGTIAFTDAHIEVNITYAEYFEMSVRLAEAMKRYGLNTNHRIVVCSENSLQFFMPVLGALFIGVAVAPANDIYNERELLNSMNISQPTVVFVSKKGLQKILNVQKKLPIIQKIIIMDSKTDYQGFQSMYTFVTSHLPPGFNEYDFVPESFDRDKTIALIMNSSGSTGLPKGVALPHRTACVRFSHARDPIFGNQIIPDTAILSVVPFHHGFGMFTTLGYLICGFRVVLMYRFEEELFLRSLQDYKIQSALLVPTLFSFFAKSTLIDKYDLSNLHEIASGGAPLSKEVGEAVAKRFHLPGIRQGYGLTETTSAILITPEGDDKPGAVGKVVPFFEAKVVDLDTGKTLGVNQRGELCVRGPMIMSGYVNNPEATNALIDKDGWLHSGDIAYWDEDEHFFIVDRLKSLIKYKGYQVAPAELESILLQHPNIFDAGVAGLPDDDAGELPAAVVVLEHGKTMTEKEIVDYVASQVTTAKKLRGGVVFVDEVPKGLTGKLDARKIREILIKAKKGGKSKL

Active and inactive are the calls of the source.

Albumin (Bos taurus), sequence (P02769 whole entry, looked up): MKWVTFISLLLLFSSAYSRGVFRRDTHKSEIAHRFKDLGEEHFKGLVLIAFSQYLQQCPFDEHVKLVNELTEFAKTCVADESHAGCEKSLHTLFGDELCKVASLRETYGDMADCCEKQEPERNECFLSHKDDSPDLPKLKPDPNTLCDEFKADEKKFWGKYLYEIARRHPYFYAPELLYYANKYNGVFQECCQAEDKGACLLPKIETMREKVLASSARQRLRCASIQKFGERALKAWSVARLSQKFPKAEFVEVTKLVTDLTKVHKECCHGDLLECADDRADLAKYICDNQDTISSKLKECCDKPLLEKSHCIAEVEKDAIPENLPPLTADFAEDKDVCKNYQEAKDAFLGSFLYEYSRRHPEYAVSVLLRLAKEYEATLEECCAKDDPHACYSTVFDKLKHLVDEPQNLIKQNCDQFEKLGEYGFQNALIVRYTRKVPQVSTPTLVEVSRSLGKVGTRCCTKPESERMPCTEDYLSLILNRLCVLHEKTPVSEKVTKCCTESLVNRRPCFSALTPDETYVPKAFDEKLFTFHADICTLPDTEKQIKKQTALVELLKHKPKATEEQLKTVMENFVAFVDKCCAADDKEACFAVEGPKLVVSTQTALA
Follistatin (Homo sapiens), sequence (P19883 whole entry, looked up): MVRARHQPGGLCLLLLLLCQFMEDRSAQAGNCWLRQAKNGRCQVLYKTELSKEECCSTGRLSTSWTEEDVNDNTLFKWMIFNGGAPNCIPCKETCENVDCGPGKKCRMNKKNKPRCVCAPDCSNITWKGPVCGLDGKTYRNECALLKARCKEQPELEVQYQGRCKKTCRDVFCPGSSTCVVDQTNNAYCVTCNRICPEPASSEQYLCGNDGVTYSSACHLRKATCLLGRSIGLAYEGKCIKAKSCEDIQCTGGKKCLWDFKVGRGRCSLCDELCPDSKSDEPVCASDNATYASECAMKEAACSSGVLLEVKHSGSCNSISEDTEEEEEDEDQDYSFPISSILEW

Take `O=C1NC(=O)C2C1C=CC(C(O)C=Cc1ccc([N+](=O)[O-])cc1)N2Nc1ccccn1` (stereo not given): the composite z-score in assay [1] was -0.0573; in [3], 0.0104; in [4] it was 0.0337; in assay [5] it was 0.863; in assay [6], 1.4; in assay [7], 1.07. Also, the composite z-score in assay [8] was -0.257; in [9], 1.39; in [10] it was 0.367; in assay [11] it was 2.75; in [12], 0.235; in [13], -0.0708. For the same molecule, the composite z-score is 0.123 in assay [14]; 0.637 in [15]; 1.92 in [16]; 0.509 in [18]; 0.551 in assay [19]. Also, the composite Z-score in [2] was 1.28 (inactive). Moreover, the z-score was 0.361 in assay [17] and -1.07 (inactive) in [20].

Turning to `CC(=O)NCCCC[C@@H]1NC(=O)[C@@H]2C[C@H](C(=O)NCCCCCCN(C)C)[C@H](c3ccc(O)cc3)N2C1=O`, the composite z-score was -0.853 in [1]; -0.0396 in [3]; 0.112 in assay [4]; 0.57 in [5]; 1.92 in assay [6]; -0.234 in assay [7]. Moreover, the composite z-score in assay [8] came to 1.32; in assay [9], 1.44; in assay [10], 1.21; in [11], 2.82; in [12], 1.26; in assay [13] it was 0.383. In addition, the composite z-score in assay [14] stood at 0.53; in assay [15], 1.34; in assay [16], 1.56; in assay [18], 1.58; in assay [19], 1.25. The composite Z-score in [2] was 0.67 (inactive). In addition, the z-score in [17] was 0.543; in assay [20], -0.916 (inactive).

Regarding `Cc1ccc(S[C@]2(C(=O)O)CC(=O)N(Cc3cc(C(F)(F)F)cc(C(F)(F)F)c3)[C@@H]2c2ccc(CO)cc2I)cc1`, the composite z-score in assay [1] is 0.372; in assay [3], -0.243; in assay [4], -0.154; in [5], 0.0858; in [6], 0.0199; in [7] it was -0.439. Besides, the composite z-score is 0.456 in assay [8]; -1.02 in assay [9]; 0.226 in assay [10]; -0.339 in [11]; -0.664 in assay [12]; 0.0035 in assay [13]. Also, the composite z-score in assay [14] was -1.56; in assay [15] it was -0.251; in assay [16], -0.325; in assay [18], -0.89; in assay [19], -1.09. Moreover, the composite Z-score in assay [2] was 1.54 (inactive). The z-score in assay [17] is -0.603; in [20], -1.3 (inactive).

In the case of `CC(=O)NCCCC[C@@H]1NC(=O)[C@H]2C[C@@H](C(=O)NCCCCCCN(C)C)[C@@H](c3ccc(O)cc3)N2C1=O`, the composite z-score in assay [1] is -0.546; in assay [3], 0.029; in [4], -0.0626; in [5], 0.365; in [6], 2.16; in [7] it was -0.1. In addition, the composite z-score is 1.31 in assay [8]; 1.09 in [9]; 1.18 in assay [10]; 3.14 in assay [11]; 1.25 in [12]; 0.554 in assay [13]. Moreover, the composite z-score in assay [14] was 0.793; in [15] it was 1.34; in assay [16] it was 0.903; in assay [18], 1.55; in assay [19] it was 1.29. In [2], the composite Z-score is 1.44 (inactive). The z-score in assay [17] is -1.26; in assay [20] it was 0.0866 (inactive).

Take `CN1CCC(CCCO)=CC1C1CC1` (stereo not given): the composite z-score in assay [1] was -0.958; in [3] it was -0.0918; in assay [4] it was -0.181; in [5], 0.299; in assay [6], 0.238; in assay [7], -0.569. The composite z-score in [8] was 0.0585; in assay [9], 0.39; in assay [10], 0.066; in assay [11], 0.346; in [12], -0.256; in assay [13], -0.233. Further, the composite z-score is -0.146 in assay [14]; 0.803 in [15]; 0.923 in assay [16]; 1.12 in assay [18]; -0.59 in assay [19]. Besides, in assay [2], the composite Z-score is 3.24 (inactive). In addition, the figures for the z-score in [17] and in assay [20] were 0.949 and -0.703 (inactive), respectively.
